# DT40 TDP1 no CPT – qHTS for Inhibitors of human tyrosyl-DNA phosphodiesterase 1 (TDP1): qHTS in cells in absence of CPT | DT40 Tdp1-/- hTDP1 cells, no CPT, ATP luminescence, 48 h | Potency, µM (doses to about 46.2 µM), for the others: top-dose activity change, negative = growth inhibition, usual class: inhibitors | 420,000 compounds, 15% hits | AID 686978, 2013; note: nearly all actives have a fitted effect of over 55% in size
#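 Readout: luminescence from CellTiter-Glo after 30 min in the dark at RT. Cells: DT40 Tdp1-/- with stable hTDP1, 400/well. Exposure: compounds alone, ≥48 hr, 37 °C.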
# KB-3-1 cytotox – kills parental KB-3-1 adenocarcinoma cells; 400,000 compounds, 1.4% hits; KB-3-1 viability, CellTiter-Glo ATP luminescence, 72 h; Potency, µM (doses to about 46.1 µM), actives largely listed as cytotoxic; note: nearly all actives have a fitted effect of over 60% in size
#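 Parental KB-3-1 viability, qHTS format: 72 h compound exposure, 37 °C; CellTiter-Glo; media-only wells and DMSO plates as controls; concentration-effect fits on corrected data.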
# KB-V1 MDR tox – kills drug-selected multidrug resistant KB-V1 cells; KB-V1 MDR cells viability, CellTiter-Glo, 72 h; Potency, µM (highest dose often 46.1 µM), most hits filed as cytotoxic; 400,000 compounds, 3.4% hits; AID 1347076; note: nearly all actives have a fitted effect of over 60% in size
#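 KB-V1, DMEM (no phenol red) + 10% FBS; cpd pin-transferred, titration series; 72 h, 37 degrees C; CellTiter-Glo, luminescence. Data normalized, curve-fit.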
# DT40 TDP1 CPT – DT40-hTDP1 cell growth loss with CPT. Potency, µM (series often up to 46.2 µM), inactives show at the top dose activity change, negative = growth inhibition, usual class: inhibitors. 420,000 compounds, 12% hits. chicken DT40 Tdp1-/-;hTDP1 cells + 20 nM CPT, ATP luminescence, 48 h; note: nearly all actives have a fitted effect of over 55% in size
#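 Chicken DT40 Tdp1-/- cells complemented with human TDP1, 400 cells/well, exposed to compounds plus 20 nM camptothecin for at least 48 h at 37 C; viability read as ATP content by CellTiter-Glo luminescence.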
# HT1080-NT tox – kills 2HG-producing HT-1080-NT fibrosarcoma cells. 360,000 compounds, 1.6% hits. HT-1080-NT fibrosarcoma viability, CellTiter-Glo ATP luminescence, 48 h. AID 686970. Potency, µM (series often up to 46.1 µM), without a hit: top-dose activity, negative = less viability, actives largely listed as cytotoxic;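 note: NT is the 2HG producing partner of a matched IDH1 knockdown line; 0% = DMSO-treated cells and -100% = media-only wells without cells; nearly all actives have a fitted effect of over 55% in size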
#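 Viability by CellTiter-Glo luminescence after 48 h compound exposure at 37C of HT-1080-NT cells (750/well, RPMI, 5% FBS). % activity scaled between DMSO wells and medium-only wells, then curve-fitted and categorized by curve class.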
# HT1080 IDH1KD tx – kills HT-1080 cells with IDH1 knockdown; HT-1080 IDH1 knockdown viability, ATP luminescence, 48 h; Potency, µM (highest dose often 46.1 µM), for the others: at the top dose activity, negative = toxicity, most hits filed as cytotoxic; 360,000 compounds, 2% hits; AID 686971;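 note: 0% = DMSO wells and -100% = cell-free medium wells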
#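 Viability of IDH1-knockdown HT-1080 fibrosarcoma cells was assessed by CellTiter-Glo after 48 h at 37 °C with titrated compound; concentration-effect curves were classified by fit quality and response size.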
# * marks the source's active call; other numbers are inactive results; i = inactive; u = inconclusive; x = no result shown; [ ] = dose if it differs, or a comment. Hits are enriched below; roughly 19% of the tested compounds scored in any of these assays. Calls come from the whole dose curve; as a rule, active = well fitted curve in the direction sought with a large enough effect; inconclusive = small, poorly fitted or top-dose-only effect, or another doubt; inactive = no such curve, though single readings can be large; an effect the other way counts as inactive or inconclusive. Unless noted, % is set by controls: 0 for no effect and ±100 for the full control effect; potency is the fitted concentration of half-maximal effect.
SMILES,DT40 TDP1 no CPT,KB-3-1 cytotox,KB-V1 MDR tox,DT40 TDP1 CPT,HT1080-NT tox,HT1080 IDH1KD tx
C/C(=N\Nc1nc(C)cc(-c2ccccc2)n1)c1ccc(F)cc1,7.3µM*,u,i,u,4%,-10%
CCOc1ccc(OCC)c(NC(=O)CCCN2C(=S)NC(C)(C)CC2C)c1 (centres undefined),16µM*,i,i,16µM*,13%,-1%
COc1ccc(-c2nc(NC(=O)c3n[nH]c(=O)c4ccccc34)sc2C)cc1,9.2µM*,u,8.2µM*,21µM*,-3%,-10%
CCOc1ccc(OCC)c(NC(=O)CN2CCN(c3cccc(C)c3)C(C)C2)c1 (centres undefined),15µM*,u,u,15µM*,-3%,2%
CN(C)c1ccc2c(c1)OC(N)=C(C#N)C2c1cccc(F)c1 (centres undefined),0.021µM*,u,u,0.021µM*,0.18µM*,0.22µM*
CC(C)C1N=C(c2ccc3c(c2)OCO3)CC(c2ccccc2O)N1 (centres undefined),4.6µM*,u,u,5.2µM*,u,u
CCCC(C(=O)NC(C)(C)C)N(CC1CCCO1)C(=O)c1snc(C(N)=O)c1N (centres undefined),-4%,i,u,18%,12%,18%
COc1ccc2[nH]c3c(N4CCc5ccccc5C4)ncnc3c2c1,1.3µM*,2.6µM*,2.6µM*,1.2µM*,2.3µM*,10µM*
Cn1cncc1C#Cc1c(C=O)n(C)c2ccccc12,-13%,u,i,u,u,-24%
Cc1cccc(C2CC(c3ccc(Cl)cc3)Nc3nc(N)nn32)c1 (centres undefined),u,i,i,u,12%,8%
COc1ccc(-n2c(C)cc(C3=NNC(=NC4CC4)SC3)c2C)cc1,23µM*,u,u,u,23µM*,21µM*
COc1ccccc1N1CCN(c2nc3ccc(C)cc3nc2-n2nc(C)cc2C)CC1,21µM*,i,i,23µM*,x,x
COc1cc(Cl)cc(CN2CCC(CCC(=O)NC3CC3)CC2)c1OC,-5%,i,i,-17%,1%,1%
COc1ccc(-c2csc(C(C)(O)c3ccccc3)n2)cc1 (centres undefined),u,i,i,16µM*,u,u
C/C(=N\NC(=O)c1ccccc1)c1ccccc1Br,0.65µM*,i,i,0.82µM*,u,u
CCCCn1c(CCC)nc([N+](=O)[O-])c1Sc1ccc(Cl)cn1,u,u,i,18µM*,-13%,-3%
CCCC(C)(C)C(=O)N1CCC1(C)C(=O)NS(=O)(=O)c1ccc(Cl)cc1 (centres undefined),2%,i,i,-28%,7%,u
O=C(NNC(=O)C(O)(c1ccccc1)c1ccccc1)C1CC1,-16%,i,i,-11%,10%,10%
O=C1C2C3C=CC(CC3)C2S(=O)(=O)C2C3C=CC(CC3)C12 (centres undefined),-26%,i,i,-11%,-2%,-2%
CC1(C)Oc2ccc(C(=O)N3CCCC3)cc2N(CC(=O)NCc2ccccc2)C1=O,-1%,i,i,-18%,-2%,4%
Cc1cc(NC(=O)CN(c2cccc(C)c2C)S(=O)(=O)c2ccccc2)ccc1Br,16µM*,i,i,18µM*,x,x
CC1CCN(c2nc(-c3ccc(Br)cc3)nc3ccccc23)CC1,u,i,i,u,x,x
COCCNC(=O)C1(C)CCCN(Cc2ccc(C)c3ccccc23)C1 (centres undefined),16µM*,i,i,21µM*,-8%,-17%
O=C(COc1ccccc1)NCC(=O)Nc1ccncc1,-23%,i,i,-20%,-6%,-1%
Cc1noc(-c2ccccc2OCC(=O)Nc2cccc([N+](=O)[O-])c2)n1,-29%,i,i,u,x,x
SMILES,DT40 TDP1 no CPT,KB-3-1 cytotox,KB-V1 MDR tox,DT40 TDP1 CPT,HT1080-NT tox,HT1080 IDH1KD tx
Cc1cccc(N2CCN(C(=O)c3cccn4c(=O)c5cc(Cl)ccc5nc34)CC2C)c1 (centres undefined),u,i,i,18µM*,x,x
NC(=O)C1CCN(C(=O)COc2ccc(Nc3ccccc3)cc2)CC1,-3%,i,i,0%,3%,-3%
O=C(CC1SC(=Nc2ccccc2)N(Cc2ccccn2)C1=O)Nc1ccc(Br)cc1 (centres undefined),10µM*,i,u,16µM*,-4%,-19%
COc1ccccc1C(=O)NCC(c1ccc(N(C)C)cc1)N1CCc2ccccc21 (centres undefined),16µM*,i,i,21µM*,x,x
O=C(NC12CC3CC(CC(C3)C1)C2)c1cc([N+](=O)[O-])ccc1N1CCOCC1,0%,i,i,-7%,-18%,u
Cc1ccc(-c2nc(CS(=O)(=O)CC(=O)NCCCN(Cc3ccccc3)C(C)C)c(C)o2)cc1,u,i,i,u,-15%,-27%
Cc1cccc(C)c1OCC(=O)Nc1oc(-c2ccccc2)c(-c2ccccc2)c1C#N,u,u,16µM*,u,u,-20%
C=C1CCC[C@]2(C)C[C@H]3OC(=O)C(CN[C@@H](C)c4ccccc4)[C@H]3CC12 (some centres undefined),u,i,i,u,-13%,-9%
Cc1ccc(C)c(NC(=O)Cn2ncc3c([nH]c4ccccc43)c2=O)c1,-4%,i,i,1%,x,x
O=C(Nc1ccc(F)cc1)Nc1sccc1-c1nc2ccccc2s1,u,i,i,u,16µM*,18µM*
CC1=C(C)CC(C(=O)NCCc2ccc(F)cc2)C(C(=O)O)C1 (centres undefined),-29%,i,i,-25%,0%,1%
Cc1ccccc1C(=O)N1CCC1(C)C(=O)NC(C)C (centres undefined),-8%,i,i,-25%,11%,6%
COc1cccc(C(C)(O)c2nc(-c3ccc(N(C)C)cc3)cs2)c1 (centres undefined),21µM*,u,i,18µM*,u,u
Cc1c(CN(C)C(=O)c2sc3cc(Cl)ccc3c2Cl)cnn1C,21µM*,u,i,15µM*,-11%,u
CCN(Cc1ccccc1)S(=O)(=O)c1ccc(C(=O)N(CCCN(C)C)c2nc3c(F)cccc3s2)cc1,u,i,i,u,-2%,-18%
CCC(C)(C)C1CCC2(CC1)NC(=O)N(CC(=O)NCCc1c[nH]c3ccccc13)C2=O (centres undefined),16µM*,u,21µM*,16µM*,-2%,-14%

# High-throughput results from PubChem.
